# TROY NFkB inh: TROY signaling inhibition. Q293 LMP1-TROYcd NF-kB luciferase reporter, 4 h. inhibition, % at 10 µM. 360,000 compounds, 0.98% hits;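 active = compounds whose plate-normalised and pattern-corrected inhibition of the luciferase reporter signal at the single screening dose is 50% or more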
# EWS-Fli inh: blocks EWS/Fli oncoprotein-driven transcription. 350,000 compounds, 0.67% hits. A673 NR0B1-luciferase reporter, viability-normalised. inhibition, % at 12.6 µM;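 active = mean inhibition of at least 50% after viability correction, with every replicate also passing that limit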;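 note: firefly luciferase signal divided by Alamar Blue viability fluorescence both relative to DMSO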
# LGR2 antag: inhibitors of bursicon-induced Drosophila LGR2 receptor cAMP signaling | HEK293 LGR2, CRE-luciferase, bursicon-stimulated, 4 h | inhibition, % at 9.99 µM | 380,000 compounds, 0.35% hits | AID 720647;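 active = drop in luminescence signal, shown as inhibition above about 50% in the replicate tests, limit read from the data, passing the limit was not always enough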;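 note: agonist challenge used bursicon conditioned medium at about half maximal strength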
# EBV LMP1 NFkB: Epstein-Barr LMP1 NF-kappaB reporter inhibition. 350,000 compounds, 0.69% hits. LMP1-induced NF-kappaB luciferase reporter cells, luminescence. inhibition, % at 12.5 µM; in the data active = inhibition above about 41%
# TWEAK Fn14 block: TWEAK-Fn14 signaling inhibition. 360,000 compounds, 2% hits. AID 1159606. TWEAK-stimulated Fn14 reporter cells, luciferase luminescence, 8 h. inhibition, % at 10 µM; in the data active = inhibition above about 50%
# Numbers stand for hits; - = inactive; . = no result shown; ! = repeats disagree. Compounds with a hit are over-represented: about 2.6% of the library has one in this group of screens.
SMILES,TROY NFkB inh,EWS-Fli inh,LGR2 antag,EBV LMP1 NFkB,TWEAK Fn14 block
CCCN(C)C[C@@H]1Oc2cc(C#Cc3ccccc3F)ccc2S(=O)(=O)N([C@@H](C)CO)C[C@@H]1C,.,-,-,.,.
CCc1ccc2oc(-c3cc(N)ccc3Cl)nc2c1,57,.,.,-,83
O=C(N/N=C/c1cn(Cc2ccccc2)c2ccccc12)c1cccnc1,-,-,-,-,53.6
CCCCNC(=O)c1cccc2c(=O)c(C)c(-c3ccccc3)oc12,-,-,-,-,-
CCN=C1NN=C(c2cc(C)n(CCc3ccccc3)c2C)CS1,-,-,-,-,-
C[C@H]1CN([C@@H](C)CO)C(=O)c2cc(NS(=O)(=O)c3ccc(Cl)cc3)ccc2O[C@@H]1CN(C)Cc1ccc2c(c1)OCO2,.,-,-,.,.
COc1ccc(C(=O)c2coc3ccc(O)cc23)cc1,-,-,-,-,56
CC(C)(C)c1ccc(-n2nc(C#N)c(Cl)cc2=O)cc1,89.4,57.8,100.7,-,104.7
C[C@H](CO)N1C[C@H](C)[C@H](CN(C)C(=O)c2ccccc2F)Oc2ncc(C#CC(C)(C)O)cc2C1=O,.,-,-,.,.
COc1ccc(CNC(=O)CNS(=O)(=O)c2ccc(Cl)cc2)cc1,80,-,.,-,82
CC(=O)N1[C@@H]2c3ccc(-c4cccc(F)c4)c(=O)n3C[C@@H]2[C@@H](CO)[C@@H]1C(=O)NCC1CC1,.,-,-,.,.
Cc1nc2c(C)c(C)c(C)c(C)c2nc1C,-,-,-,.,-
Cc1ccsc1/C=C/c1ccc2ccccc2n1,-,.,.,70,52
CC1=Nc2cc(C(=O)NCC3CCCO3)ccc2Sc2ccc(Br)cc21 (stereo not drawn),-,54.9,-,-,-
O=C1C(C=NCCCN2CCOCC2)=C(O)c2ccccc21,58,.,.,-,-
COc1ccc(/C=C2\CC/C(=C\c3ccc(OC)c(OC)c3)C2=O)cc1OC,-,-,-,-,56
O=C(Nc1ccc2c(c1)OCCO2)c1coc2ccccc2c1=O,85,.,-,-,87
C[C@@H]1CN([C@@H](C)CO)C(=O)c2ccccc2-c2ccccc2CO[C@@H]1CN(C)S(=O)(=O)CC(F)(F)F,.,-,-,.,.
Oc1c(N=NC(=S)Nc2ccccc2F)c2ccccc2n1Cc1ccc(F)cc1,-,-,-,51,-
Cc1ccc(/C=C/C(=O)c2ccc([N+](=O)[O-])o2)cc1,.,64,-,.,.
CC(=O)Nc1nc(-c2ccc3c(c2)CCN3C(=O)C2CC2)c(C)s1,-,-,-,82,-
O=C(Nc1cccc(F)c1)N1CCCCN2[C@H](CO)[C@H](c3ccc(C#Cc4ccccc4)cc3)[C@H]2C1,.,73,-,.,.
CCCC(CCC)C(=O)O,-,-,-,58!,-
O=C(C[C@H]1C=C[C@H](NC(=O)C2CC2)[C@H](CO)O1)NCC1CC1,.,-,-,.,.
C[C@@H]1CN([C@@H](C)CO)C(=O)c2cc(NC(=O)C3CC3)ccc2O[C@H]1CN(C)C(=O)Nc1ccc2c(c1)OCO2,.,-,-,.,.
SMILES,TROY NFkB inh,EWS-Fli inh,LGR2 antag,EBV LMP1 NFkB,TWEAK Fn14 block
COc1ccc(C(=S)N2CCOCC2)cc1OC(=O)c1ccc([N+](=O)[O-])cc1[N+](=O)[O-],-,-,-,-,100
Cc1ccc2c(c1)CCCN2C(=O)CCc1nc2ccccc2c(=O)[nH]1,-,64.9,-,-,-
COc1ccc2[nH]c(=O)c(CN(CCN3CCCC3)C(=O)Nc3ccccc3Cl)cc2c1,-,.,.,-,-
COC(=O)c1sc(-c2ccc(C(C)(C)C)cc2)cc1NC(=O)c1ccccc1C(=O)O,52.0,-,-,-,-
CCOc1ccc2c(c1)C(C)=CC(C)(C)N2S(=O)(=O)c1ccc(F)cc1,-,62,-,-,-
O=C(c1ccccn1)N1CC[C@@H]2[C@H](CO)Nc3ccc(-c4ccc(F)cc4)cc3[C@@H]21,.,-,-,.,.
Cn1nc(C(=O)Nc2cccc(S(N)(=O)=O)c2)c2ccccc2c1=O,-,-,-,-,-
C=CCN1c2ccccc2Sc2cnccc21,-,-,-,-,55.7
COc1ccc(NC(=O)c2cccc(NC(=O)c3ccccc3)c2)cc1,-,-,-,-,-
C[C@H]1CCCCO[C@@H](CN(C)Cc2ccc(C(=O)O)cc2)[C@@H](C)CN([C@@H](C)CO)C(=O)c2cc(NC(=O)Nc3ccc4c(c3)OCO4)ccc2O1,.,-,-,.,.
COCc1cc(S(=O)c2ccc(Cl)cc2)nc(C)n1 (stereo not drawn),-,-,-,-,63.8
COc1ccc(C(=O)N2CCN(Cc3ccccc3)CC2)cc1[N+](=O)[O-],-,-,-,-,-
CCCC#Cc1ccc([C@@H]2[C@H](C#N)N(C(=O)C3CCC3)[C@H]2CO)cc1,.,-,-,.,.
CCN(CC)c1ccc(/C=N/Nc2nc(C)cc(=O)[nH]2)c(O)c1,-,-,-,60.6,-
C=CCNc1ccc(N2C(=O)CCCC2=O)cc1[N+](=O)[O-],-,-,-,-,74
CCCC(=O)Nc1ccccc1NC(=O)c1ccc2c(c1)OCO2,-,-,-,78,-
CC1=Nc2cc(C(=O)O)ccc2Sc2ccc(Br)cc21,-,-,-,-,-
CCCNC(=O)N(C)C[C@@H]1Oc2cc(C#CCC(C)C)ccc2S(=O)(=O)N([C@H](C)CO)C[C@H]1C,.,-,-,.,.
COc1ccc(CCNC(=O)Nc2ccc3c(c2)c(=O)n(C)n3Cc2ccc(F)cc2)cc1OC,-,-,-,.,-
Cc1cc(=O)oc2c3c(cc(OCC(=O)NC(C)C)c12)OC(C)(C)CC3,-,-,-,-,-
CCC(C)(C)C1CCc2c(sc(NC(=O)c3ccccc3C(=O)O)c2C#N)C1 (stereo not drawn),72,-,.,-,-
CC(C)NC(=O)NCC[C@@H]1CC[C@H](NC(=O)CCN2CCCCC2)[C@H](CO)O1,.,.,-,.,.
O=c1cc(-c2ccco2)oc2c1ccc1ccccc12,-,.,.,-,-
Cc1noc(C)c1S(=O)(=O)Nc1ccc2c(c1)C(=O)N([C@@H](C)CO)C[C@H](C)[C@H](CN(C)C(=O)Nc1ccccc1)O2,.,-,-,.,.
C[C@@H]1CN([C@@H](C)CO)C(=O)c2cc(NC(=O)Cc3ccccc3)ccc2O[C@H]1CN(C)C,.,-,-,.,.
SMILES,TROY NFkB inh,EWS-Fli inh,LGR2 antag,EBV LMP1 NFkB,TWEAK Fn14 block
COc1ccc(C(=O)N/N=C(\C)c2ccccn2)cc1OC,-,.,-,-,-
Cc1ccc(OCC(=O)NNC(=O)C2CCN(c3ncnc4sc(C)c(C)c34)CC2)cc1,-,-,-,-,-
CCc1nnc(NC(=O)c2ccc(Cl)c(S(=O)(=O)N3CCc4ccccc4C3)c2)s1,55.3,-,-,-,-
CC(C)(C)c1ccc(/C=C/C(=O)NC2=NCCS2)cc1,53,.,.,-,50
O=c1oc2ccccc2c(O)c1/C=N/c1ncccn1,-,.,.,-,-
O=C(/C=C/c1ccc(O)cc1)c1ccc(NC2=C(N3CCCCC3)C(=O)c3ccccc3C2=O)cc1,-,-,-,43,53
Cc1ccc(NC(=O)C2Cc3ccccc3CN2C(=O)c2ccco2)cc1S(=O)(=O)N(C)C (stereo not drawn),71.7,-,-,-,-
O=C(Nc1nnc(COc2ccc(Cl)cc2)s1)c1ccc([N+](=O)[O-])cc1,-,.,.,-,-

# Screens as filed in PubChem BioAssay.
